# From PubChem BioAssay
# Tau ThT inhib = inhibitors of human tau fibril formation, thioflavin T binding | P10636 | recombinant tau K18 P301L, heparin-induced fibrillization, ThT fluorescence | Potency, µM (titrated, usually from 57.4 µM), for inactives: top-dose activity, negative = inhibition, most hits filed as inhibitors | 270,000 compounds, 2.1% hits; also: potency is read from the fitted curve at half-maximal effect; nearly all actives have a fitted effect of over 55% in size
# Target sequence (P10636 561-689 P618L limits assumed): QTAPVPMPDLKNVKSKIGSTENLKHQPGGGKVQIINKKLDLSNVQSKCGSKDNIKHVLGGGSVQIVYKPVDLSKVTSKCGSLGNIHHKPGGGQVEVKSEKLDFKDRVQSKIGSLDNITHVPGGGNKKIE
#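 Recombinant human tau K18 fragment […] carrying P301L, 15 uM unlabeled plus 0.24 uM Alexa 594-labeled, was fibrillized with 20 uM heparin in 100 mM sodium acetate pH 7 for 6 hr at 37 C; 30 uM ThT fluorescence read after 1 hr.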
# Coupling enz = coupling enzyme interference in Giardia aldolase counter-screen. activity change, negative = inhibition, % at 58.2 µM, hits read low. coupling enzyme system counterscreen, AmpLite Red fluorescence. 290,000 compounds, 0.67% hits. AID 2472; in the data active = activity change below about -30%
#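 Counterscreen lacking aldolase: glyceraldehyde-3-phosphate coupling-enzyme reagent preincubated 10 min at RT with compound (at 57.5 uM final), then substrate/coupling system with AmpLite Red added; fluorescence read at 525/598 nm after 20 min RT.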
# Sfp PPTase inh = Sfp phosphopantetheinyl transferase inhibition; Q9F4F7; Biochemical Sfp PPTase activity, qHTS; Potency, µM, for the others: largest response in the series, negative = inhibition, usual class: inhibitors; 310,000 compounds, 3.5% hits; AID 1490;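 also: the enzyme is Sfp with the accession as filed and its product quenches rhodamine fluorescence; potency is read from the fitted curve at half-maximal effect; 0% = enzyme reaction without inhibitor and -100% = no enzyme wells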
#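 Compounds were incubated with enzyme (final 15 nM) for 15 min at room temperature before substrate addition started the reaction. Fluorescence at 525 nm excitation, 598 nm emission was recorded immediately and after 30 minutes.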
# G9a block = inhibitors of human histone lysine methyltransferase G9a; Potency, µM (doses to about 102 µM), for the others: top-dose activity, negative = inhibition, actives largely listed as inhibitors; Q96KQ7; G9a H3K9 monomethylation, AlphaScreen, 2 h; 350,000 compounds, 8.8% hits; also: potency is read from the fitted curve at half-maximal effect; nearly all actives have a fitted effect of over 75% in size
# Target sequence (Q96KQ7 913-1193 limits assumed): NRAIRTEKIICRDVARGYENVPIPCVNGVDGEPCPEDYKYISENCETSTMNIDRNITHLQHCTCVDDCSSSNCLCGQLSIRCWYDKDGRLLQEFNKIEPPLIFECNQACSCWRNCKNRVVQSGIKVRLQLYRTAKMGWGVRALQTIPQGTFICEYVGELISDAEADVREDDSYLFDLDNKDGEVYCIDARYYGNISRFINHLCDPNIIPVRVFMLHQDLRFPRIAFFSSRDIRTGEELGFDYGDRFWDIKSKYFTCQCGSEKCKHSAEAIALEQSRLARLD
#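 Step 1: enzyme (final 20 nM) with compound, 15 min RT. Step 2: substrate peptide 500 nM and SAM 20 uM, 2 h RT. Step 3: anti-H3K9me1 antibody and AlphaScreen beads, 10 min, then plate read.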
# Tau fluor cs = counter-screen for tau fibril formation inhibitors | tau K18 P301L (four-repeat tau fragment) Alexa594 fluorescence, heparin fibrillization | Potency, µM (series often up to 57.7 µM), for inactives: at the top dose activity change, negative = decrease | 280,000 compounds, 0.93% hits; also: potency is read from the fitted curve at half-maximal effect; nearly all actives have a fitted effect of over 55% in size
#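 Human K18 P301L tau (15 uM unlabeled plus 0.24 uM Alexa 594-labeled, final) in 100 mM sodium acetate pH 7 was mixed with compound and 20 uM heparin and incubated 6 hr at 37 C.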
# Tau FP inhib = tau fibrillization inhibition (FP) | Potency, µM (top dose mostly 57.7 µM), inactives show at the highest dose activity, negative = inhibition, hits mostly inhibitors | P10636 | AID 1468 | 280,000 compounds, 0.39% hits | K18 P301L tau heparin fibrillization, Alexa594 FP, 6 h; also: potency is read from the fitted curve at half-maximal effect; nearly all actives have a fitted effect of over 55% in size
#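 FP of Alexa 594-tau after heparin (20 uM) induction. Substrate: human K18 P301L, 15 uM unlabeled, 0.24 uM labeled. Buffer 100 mM sodium acetate pH 7. 6 hr, 37 C.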
# * = called active by the depositor; ? = inconclusive; · = no result given; ! = repeats disagree; [ ] = remark or other dose. Only some compounds are listed: those with a hit (about 11% of all), similar ones and a draw of the others. Unless noted, calls follow the shape of the dose curve; as a rule, active = well fitted curve in the direction sought with a large enough effect; inconclusive = small, poorly fitted or top-dose-only effect, or another doubt; inactive = no such curve, though single readings can be large; an effect the other way counts as inactive or inconclusive. Unless noted, % is scaled to controls: 0 for no effect and ±100 for the full control effect.
SMILES,Tau ThT inhib,Coupling enz,Sfp PPTase inh,G9a block,Tau fluor cs,Tau FP inhib
COCCn1nnnc1C(c1ccccc1OC)N1CCN(c2ccccc2)CC1 (centres undefined),3%,0,14%,45µM*,-4%,-2%
CCN(CC)S(=O)(=O)c1ccc2c(c1)c(=O)c(C(=O)NCCCN(C)c1ccccc1)cn2C,-5%,0,5%,10µM*,-28%,13%
CC(C)CCn1c(=O)c2sccc2n2c(CCCC(=O)NCc3ccc(F)cc3)nnc12,-3%,·,·,-20%[59 µM],-14%,-4%
CCOC(=O)c1cc(-c2ccccc2)n(CC(=O)N(C)c2ccc(OC)cc2)c1C,?,·,·,-49%[59 µM],-7%,-3%
COc1ccc(-n2c(Cc3cccn3C)nnc2SCC(=O)Nc2ccccc2F)cc1,-8%,3,-8%,50µM*,-7%,-3%
Fc1cccc(Cl)c1CNC(c1ccccc1)c1ccccc1,4%,-2,4%,23%[59 µM],-8%,-6%
C/C(=N\NC(=O)c1ccc(OC2OCCOC2Oc2ccc(C(=O)N/N=C(\C)c3ccncc3)cc2)cc1)c1ccncc1 (centres undefined),?,8,-26%,13µM*,-15%,?
CCc1c(C(C)S(=O)(=O)c2ccccc2)[nH]c(=O)n1CC (centres undefined),?,0,50µM*,3.5µM*,-4%,-18%
CCNC(=O)CCS(=O)(=O)c1ccc2ccccc2c1,-5%,6,?,7.1µM*,-1%,0%
Cc1cc(C)c(NC(=O)Cn2c(=O)c3cccn3c3ccccc32)c(C)c1,?,·,-27%,-1%,?,7.9µM*
CN1CCN(NC(=O)CN2C(=O)/C(=C/c3ccccc3Cl)SC2=S)CC1,?,2,?,?,-13%,-2%
CC(C)C1=CC2=CCC3C(C)(C(=O)O)CCCC3(C)C2CC1 (centres undefined) (tested in a mixture with another compound),·,1,3%,71µM*,·,·
Cc1ccc(S(=O)(=O)NCCC(=O)OCC(=O)NC(=O)c2cccn2C)cc1,·,2,9%,?,-8%,1%
CCN1CCc2c(sc(NC(=S)NC(=O)c3ccc(Cl)cc3)c2C(N)=O)C1,?,-6,16µM*,32µM*,-20%,-2%
Cc1noc(/C=C/c2ccccc2F)c1S(=O)(=O)N1CCC(C(=O)NCC(C)c2ccccc2)CC1 (centres undefined),6%,·,·,4%[59 µM],-12%,-8%
CCc1noc(C)c1C(=O)Nc1ccc(S(=O)(=O)N2CCC(C)CC2)cc1,·,·,·,2%,·,·
CCn1ccc2cc(S(=O)(=O)N3CCCN(C(=O)Nc4ccc(C)cc4)CC3)ccc21,-4%,·,·,7%[59 µM],-12%,-3%
CCN(CC)S(=O)(=O)c1ccc(C(=O)Nc2ccc(Cc3ccncc3)cc2)cc1,-3%,0,25%,2%,-23%,-14%
COc1ccc(NC(=O)CSc2nc3ccc(OC)cc3[nH]2)cc1,?,0,-2%,9%[12.7 µM],-21%,-1%
CN(C)c1ccc2c(O)cc(=O)n(C)c2c1,25µM*,-37*,-29%,?,-27%,22µM*
O=C(/C=C/c1ccc(F)cc1)NCCc1ccc2c(c1)OCCO2,?,1,1%,89µM*,-8%,-2%
Cc1sc2nc(CN3CCOCC3)nc(Oc3ccc(NC(=O)c4ccco4)cc3)c2c1C,?,6,89µM*!,50µM*!,-10%,1%
CC(=O)OCC1OC(C#CCC2CCCCC2)C=CC1OC(C)=O (centres undefined),?,3,-18%,·,-21%[11.6 µM],-8%[11.6 µM]
O=C(O)[C@@H]1C[C@H](C(=O)O)N1,-6%,2,-25%,12µM*!,-7%,-2%
CN(CC(=O)Nc1ccc(F)cc1)C(=O)CSc1nccn1C,·,·,·,50µM*,·,·
SMILES,Tau ThT inhib,Coupling enz,Sfp PPTase inh,G9a block,Tau fluor cs,Tau FP inhib
O=C(CSc1ncnc2ccccc12)c1ccco1,?,1,20µM*,13µM*,-19%,?
COc1ccc(NC(=S)NCc2ccc3c(c2)OCO3)cc1,-8%,-1,12%,-43%,-20%,3%
CSc1ccccc1NC(=O)c1noc(C)c1[N+](=O)[O-],·,·,45µM*,35µM*,·,·
Cc1ncc(CO)c(CNc2ccc(Oc3ccccc3)cc2)c1O,·,1,7%,71µM*,·,·
CC(=O)NNC(=O)CN1C(=O)/C(=C/c2ccccc2)SC1=S,12%,2,1%,27%[59 µM],14%,6%
CN(C)c1nc(N2CCOCC2)nc(N(c2ccccc2)c2ccccc2)n1,-14%,5,-6%,?,-6%,0%
CN(CCc1ccccn1)C(=O)CCC1CCCN(C(=O)c2ccc3c(c2)OCCO3)C1 (centres undefined),3%,-2,-7%,·,-6%,7%
COc1ccc(-c2noc(N3CCCC(C(=O)Nc4cc(F)ccc4F)C3)n2)cc1 (centres undefined),·,2,?,-4%,·,·
COC(=O)c1ccc(/C=N/Nc2nc(-c3ccccc3)cs2)cc1,?,1,-13%,?,-29%,8%
O=C(O)COc1ccccc1-c1nc(-c2ccccc2)c(-c2ccccc2)[nH]1,·,-1,-29%,79µM*,·,·
CN(C)c1ccc(/C=C2\SC(=S)N(Nc3ncc(C(F)(F)F)cc3Cl)C2=O)cc1,?,-1,50µM*,?,-14%,-14%
CCOC(=O)C1=C(C)N=c2s/c(=C\c3ccc(OCC(=O)O)cc3)c(=O)n2C1c1ccccc1 (centres undefined),·,5,-1%,15%[12.7 µM],·,·
Cn1c(=O)n(-c2ccc3c(c2)OCO3)c2nc(-c3ccccc3)nc(C(N)=O)c21,5%,·,·,?,-9%,-11%
Oc1ccc(-c2cn3ccccc3n2)cc1O,·,-7,?,2µM*,·,·
CCOCc1cnc(C)nc1NCC(=O)c1c(C)n(C)c2ccc(OC)cc12,?,-5,6%,14µM*,-9%,-9%
CCN(Cc1ccc(N(C)C)cc1)C(C)C(=O)Nc1ccc(S(=O)(=O)N2CCCC2)cc1 (centres undefined),·,·,·,20%[12.7 µM],·,·
CCN1CCN(c2nc3c(C)cccn3c(=O)c2/C=C(\C#N)S(=O)(=O)c2ccc(Cl)cc2)CC1,-18%,0,-17%,32µM*,-20%,-4%
CCN(CC)c1ccc(N=C2C(=O)Nc3ccccc32)cc1,·,-11,?,6.3µM*,·,·
COc1ccc(-c2c(-c3ccc(OCC(=O)NN)cc3O)n[nH]c2C(F)(F)F)cc1,?,-8,-16%,13%[59 µM],22µM*[quencher],?
CCOC(=O)C1CCN(C(=O)CCc2nnc3ccc(N4CCC(C)CC4)nn23)CC1,·,2,13%,-12%,·,·
Cc1nnc2n(c1=O)N=C(c1ccc(Cl)cc1)CS2,?,0,?,71µM*,-15%,?
O=C(NC(Cc1c[nH]c2ccccc12)C(=O)Nc1ccc(F)c([N+](=O)[O-])c1)c1cccs1 (centres undefined),?,-4,28%,?,16µM*[quencher],15%
O=C(COC(=O)CCN=C1NS(=O)(=O)c2ccccc21)NNC(=O)c1ccccc1,·,·,·,-3%,·,·
O=C1CN(C(=O)COC(=O)/C=C/c2ccco2)c2ccccc2N1,-7%,2,-23%,45µM*,-5%,-2%
CCOC(=O)N1CCN(S(=O)(=O)c2ccc(C(=O)NNc3nc4c(C)cc(C)cc4s3)cc2)CC1,-7%,-3,?,45µM*,-12%,0%
